Efflux pump mplx: antifungal efflux pump inhibition, Nile Red retention | 330,000 tested, 0.44% active | AID 485275 | S. cerevisiae Candida pump triplex | inhibition, % at 10 µM;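 active = plate passing quality check with inhibition over a set limit, or well fluorescence over plate mean plus 4 SD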;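 note: Nile Red retained in pooled yeast measured as flow cytometry median fluorescence; higher means more Nile Red kept so more efflux inhibition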
GC-A act: GC-A (human) enzyme activation. P16066. HEK293 GC-A cells, cGMP TR-FRET, EC30 ANP; 0% at EC30 ANP, 100% saturating ANP. activation, % at 10 µM. 370,000 tested, 0.14% active. AID 1671463; in the data active = activation above about 40%
Rce1 inhib: yeast Ras-converting enzyme inhibition. Q03530. yeast membranes, quenched prenylated peptide cleavage fluorescence. calls only. 290,000 tested, 0.27% active. AID 2563;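 active = fall in fluorescence gain of 50% or more versus controls, with final raw signal at or below 3038400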
Target sequence (Q03530 whole entry, looked up): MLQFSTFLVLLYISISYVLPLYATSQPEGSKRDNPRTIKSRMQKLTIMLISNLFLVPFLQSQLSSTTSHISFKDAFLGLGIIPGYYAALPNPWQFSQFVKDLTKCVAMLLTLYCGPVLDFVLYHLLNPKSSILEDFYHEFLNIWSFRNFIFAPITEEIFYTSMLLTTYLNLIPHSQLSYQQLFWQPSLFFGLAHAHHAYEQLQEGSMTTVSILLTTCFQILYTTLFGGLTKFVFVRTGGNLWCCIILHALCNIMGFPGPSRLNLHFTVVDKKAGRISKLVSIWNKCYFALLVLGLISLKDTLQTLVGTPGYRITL
NSD2 HMT inh: inhibitors of human histone methyltransferase NSD2 | AID 743445 | NSD2 peptide methylation, AlphaScreen, 120 min | 310,000 tested, 0.54% active | O96028 | inhibition, % at 12.5 µM; in the data active = inhibition above about 50%
NPR2 activator: GC-B (human) receptor activation; P20594; HEK293-GC-B cells, CNP EC30, cGMP TR-FRET; 0% at EC30 CNP, 100% saturating CNP; activation, % at 10 µM; 370,000 tested, 0.11% active; AID 1920062;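 active = activation at 10 µM reaching about 35% in either raw or pattern-adjusted values, limit read from the data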
V-ATPase pH: regulators of yeast V-ATPase proton transport | S. cerevisiae, pHLuorin cytosolic pH fluorescence | response, % at 10 µM | 350,000 tested, 0.37% active | AID 504577; in the data active = response mostly above about 7.3%, no sharp cut-off; inactive = mostly below about 5.4%; note: actives read high
Hits are given with their value; i = inactive; nt = no result given; + = active, no number. This is a sample that favours compounds with a hit; in the whole collection about 1.6% have one here.

SMILES | Efflux pump mplx | GC-A act | Rce1 inhib | NSD2 HMT inh | NPR2 activator | V-ATPase pH
CCC(C(=O)Nc1ccc(C)cn1)c1ccccc1 (stereo not given) | nt | nt | nt | i | nt | nt
CN(C)CCC(=O)c1ccc(Cl)cc1 | i | 62 | i | i | i | i
O=C(CCSc1ccc(Cl)cc1)NC12CC3CC(CC(C3)C1)C2 | i | i | + | i | i | i
CC1(C)Cc2c(c(N3CCOCC3)nc3sc4c(NCC5CCCO5)nnnc4c23)CS1 (stereo not given) | i | i | i | i | 49 | i
O=C1c2ccccc2C(Nc2ccc3c(c2)OCCO3)N1Cc1ccc2c(c1)OCO2 (stereo not given) | i | i | i | nt | i | i
COc1ccc(Cl)cc1N1C(=O)c2cccnc2C1=O | i | i | i | i | i | 18
C#CCNC(=O)C[C@H]1C[C@@]2(C(=O)OC)C(=C[C@H](COCc3ccccc3)O[C@@H]2C)N(Cc2ccc(Cl)cc2Cl)C1=O | nt | i | nt | nt | i | nt
COc1cccc(CN[C@@H]2CC[C@@]34CCCN3C(=O)CCC[C@H]4C2)c1 | nt | i | nt | nt | i | nt
CC(C)(C)OC(=O)N1CC=C2C(C#N)=C(N)C(C#N)(C#N)[C@H](c3cccnc3)[C@H]2C1 | i | 48 | nt | i | i | i
CN1CCN(CCCNC(=O)c2cc3c(=O)n(C)c4ccccc4c3s2)CC1 | i | i | + | nt | i | i
O=C(O)c1ccc2c(c1)C1C=CCC1C(c1ccncc1)N2 (stereo not given) | i | i | i | i | i | i
COc1cc(C(=O)OCC(=O)Nc2ccc(SC(F)F)cc2)cc(OC)c1OC | i | i | + | i | i | i
CC(C)C[C@H](NC(C)(C)C(=O)NC1CCCCC1)C(=O)NCC(c1ccccc1)c1ccccc1 | nt | i | nt | i | i | nt
O=C(NCCN1CCC(Cc2ccccc2)CC1)C1CCCN(S(=O)(=O)c2ccccc2)C1 (stereo not given) | nt | i | nt | i | i | nt
CCOC(=O)C1CCCCN1C(=O)[C@@H]1CC=C[C@@H]2CCN(c3ccccc3)C(=O)[C@@H]21 (stereo not given in full) | nt | i | nt | nt | i | nt
NC(=O)c1nsc(C(=O)N(c2ccccc2F)C(C(=O)NCc2ccccc2)c2ccc(O)cc2)c1N (stereo not given) | i | i | + | i | i | i
N#CCC[C@@H]1CC[C@]2(CCCN(C(=O)c3cccnc3)C2)O1 | nt | i | nt | nt | i | nt
COc1ccc(-c2ccc3oc(-c4ccc(OC)cc4)c(-c4ccc(OC)cc4)c3c2)cc1 | nt | i | + | nt | i | i
O=C(O)CCC(=O)CCC(=O)c1ccc(Cl)cc1 | i | i | i | i | i | i
COc1cc2c(cc1OC)C(c1ccsc1)CC(=O)N2 (stereo not given) | i | i | i | i | i | i
c1nc(NCCN2CCOCC2)c2sc3nc(N4CCOCC4)c4c(c3c2n1)CCC4 | i | i | i | nt | i | i
CSc1nc(-c2cccs2)c(C#N)c(=O)[nH]1 | i | i | i | i | i | i
Cc1cccc2sc(NC(=O)CN(C)S(=O)(=O)c3cccs3)nc12 | i | 42 | i | i | i | i
Cc1cc(C)n2nc(SCC(=O)N(CC(C)C)c3c(N)n(CC(C)C)c(=O)[nH]c3=O)nc2n1 | i | i | i | i | i | i
O=C(CC(=O)c1ccccc1)c1ccccc1 | nt | i | nt | i | i | i
SMILES | Efflux pump mplx | GC-A act | Rce1 inhib | NSD2 HMT inh | NPR2 activator | V-ATPase pH
N#C/C(=C\c1ccc(OCc2ccccc2)cc1)C(=O)Nc1ccc(C(=O)O)cc1 | i | i | i | i | i | nt
COc1ccc(-c2c[n+]3c4n2CCCCC4=C(c2ccc(Br)cc2)C3)cc1 | i | i | + | nt | i | i
CC(CCC(=O)NN)C1CCC2C3CCC4CC(O)CCC4(C)C3CCC12C (stereo not given) | nt | i | nt | nt | i | i
CC(C)(C=O)C1=CC(=O)c2ccccc2C1=O | i | i | nt | 92 | i | 16
CCCOC(=O)COC(=O)c1ccccc1NC(=O)c1ccccc1 | i | i | i | i | i | 20
CC1=CN2C(=N)/C(=C/c3ccc([N+](=O)[O-])o3)C(=O)N=C2S1 | i | i | i | i | i | 143
CCCOc1ccc(-c2nc3c(c(=O)[nH]c(=O)n3Cc3ccccc3)n2CCO)cc1OCC | i | i | + | i | i | i
CC(O)CNCCCOc1cccc(Oc2ccccc2)c1 (stereo not given) | i | i | i | i | i | i
Cc1cccc(-c2oc3ccccc3c2C#CCCO)c1 | i | i | + | nt | i | i
CC(CCC(C)C(C)(C)C)[C@@H]1CC[C@H]2C3C[C@H](OS(O)(=S)=S)[C@H]4C[C@H](OS(O)(=S)=S)[C@@H](OS(O)(=S)=S)C[C@]4(C)[C@H]3CC[C@]12C (stereo not given in full) (tested in a mixture with another compound) | 2.1 | nt | nt | nt | nt | i
CCCCn1c(=O)[nH]c(=O)c2c1nc(-c1ccc(OCCC)c(OCC)c1)n2CCOC | i | i | i | nt | i | i
Cc1cc(C)c(OC2(c3ccccc3)OC(=O)c3ccccc32)c(C)c1 (stereo not given) | i | i | i | i | i | 19
CCCCCC/C(C)=C1/SC(=S)NC1=O | i | i | i | i | i | i
O=c1cc2oc3cc(O)c(O)cc3c(-c3ccccc3[N+](=O)[O-])c-2cc1O | i | i | i | 128 | i | i
CN(CCC(=O)c1ccccc1)CCC(=O)c1ccccc1 | i | 63 | i | i | i | i
N=C1C(c2nc3ccccc3s2)=C(O)CN1Cc1ccccc1 | i | 46 | i | i | i | i
CNC(=S)NC1CC2CCCC(C1)N2Cc1ccc(C)cc1 (stereo not given) | i | i | i | i | i | i
COc1cc(Cl)ccc1OCc1cc(C(=O)N[C@H]2CCCCNC2=O)no1 | i | 60 | i | i | i | i
O=C(c1cccc(C(F)(F)F)c1)N1CC[C@H]2[C@H](CCCN2Cc2ccc(F)cc2)C1 | nt | i | nt | nt | i | nt
Cc1[nH]c2ccccc2c1C(=O)CSc1n[nH]c(N)n1 | i | i | i | i | i | 13
Cc1cc(C(=O)N[C@H](c2ccccc2)[C@@]2(C)C[C@@H]2[C@@H](C)C(=O)Nc2ccc3ccccc3c2)n(C)n1 | i | i | + | nt | i | i
O=C(NCCc1cccs1)C1CC(c2ccccc2F)=NO1 (stereo not given) | i | i | i | nt | i | i
COC(=O)[C@]12C[C@H](CC(=O)NCc3cccc(C(F)(F)F)c3)C(=O)N(CCC3=CCCCC3)C1=C[C@H](C1CCCC1)O[C@@H]2C | nt | i | nt | nt | i | nt
COCCn1c(-c2ccc(-c3ccccc3Cl)o2)nc2c1c(=O)[nH]c(=O)n2CC(C)C | i | i | i | i | 36 | i
CCOC(=O)[C@]12CCCCC/C=C\1N(CCc1ccc(Cl)cc1)C(=O)[C@H]2CC(=O)NCC12CC3CC(CC(C3)C1)C2 | nt | i | nt | nt | i | nt
CCOC(=O)c1cc(-c2csc(-c3cccc(Cl)c3)n2)on1 | i | i | i | i | i | i
CCOc1ccc(OCC)c(NC(=O)c2nnn(CC(=O)Nc3cc(C)cc(C)c3)c2N)c1 | i | i | + | i | i | i
Cc1cc(C)c2c(CN3CCN(Cc4ccc5c(c4)OCO5)CC3)cc(=O)oc2c1C | i | i | i | nt | i | i
CCOC(=O)c1sc2nc(C)nc(NCc3ccccc3OC)c2c1C | i | i | i | i | i | i
COc1ccc(NC(=O)c2cc(-c3cc(F)ccc3OCC3CCCO3)n[nH]2)c(C)c1 (stereo not given) | nt | 60 | nt | i | 79 | nt

Source: PubChem
